Most compounds without a hit are left out; they make up all but 2.4% or so of the library.
FEN1 inhibitor – human FEN1 inhibition; P39748; Recombinant FEN1 flap cleavage, fluorescence, 15 min; Potency, µM (doses to about 114 µM), for inactives: at the highest dose activity change, negative = inhibition, actives largely listed as inhibitors; 390,000 tested, 0.35% active; AID 588795; further: on the % scale 0 is the no-effect control and ±100 the full control effect; nearly all actives have a fitted effect of over 65% in size
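Steps: FEN1 (10 nM) dispensed; compound added by pin tool; 15 min at room temperature; substrate added to 50 nM final; reads at 0 min and 15 min; data normalized and fitted (four-parameter Hill).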
POLB inh – DNA polymerase beta (human) inhibition; P06746; Pol beta primer extension/strand displacement, fluorescence kinetic; Potency, µM (highest dose often 114 µM), inactives show at the top dose activity change, negative = inhibition, most hits filed as inhibitors; 340,000 tested, 1.3% active; further: on the % scale 0 is the no-effect control and ±100 the full control effect
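Reaction started by 50 nM substrate onto compound-treated Pol beta (10 nM, 15 min preincubation, room temperature); plates read at 0 min and 10 min. Normalized concentration-effect data fitted by four-parameter Hill equation.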
POLI inh – inhibitors of human DNA polymerase iota; 390,000 tested, 1% active; Pol iota fluorescent replication assay, 10 min; Potency, µM (series often up to 115 µM), without a hit: at the highest dose activity, negative = inhibition, usual class: inhibitors; AID 588590; Q9UNA4
Target sequence (Q9UNA4 whole entry, looked up): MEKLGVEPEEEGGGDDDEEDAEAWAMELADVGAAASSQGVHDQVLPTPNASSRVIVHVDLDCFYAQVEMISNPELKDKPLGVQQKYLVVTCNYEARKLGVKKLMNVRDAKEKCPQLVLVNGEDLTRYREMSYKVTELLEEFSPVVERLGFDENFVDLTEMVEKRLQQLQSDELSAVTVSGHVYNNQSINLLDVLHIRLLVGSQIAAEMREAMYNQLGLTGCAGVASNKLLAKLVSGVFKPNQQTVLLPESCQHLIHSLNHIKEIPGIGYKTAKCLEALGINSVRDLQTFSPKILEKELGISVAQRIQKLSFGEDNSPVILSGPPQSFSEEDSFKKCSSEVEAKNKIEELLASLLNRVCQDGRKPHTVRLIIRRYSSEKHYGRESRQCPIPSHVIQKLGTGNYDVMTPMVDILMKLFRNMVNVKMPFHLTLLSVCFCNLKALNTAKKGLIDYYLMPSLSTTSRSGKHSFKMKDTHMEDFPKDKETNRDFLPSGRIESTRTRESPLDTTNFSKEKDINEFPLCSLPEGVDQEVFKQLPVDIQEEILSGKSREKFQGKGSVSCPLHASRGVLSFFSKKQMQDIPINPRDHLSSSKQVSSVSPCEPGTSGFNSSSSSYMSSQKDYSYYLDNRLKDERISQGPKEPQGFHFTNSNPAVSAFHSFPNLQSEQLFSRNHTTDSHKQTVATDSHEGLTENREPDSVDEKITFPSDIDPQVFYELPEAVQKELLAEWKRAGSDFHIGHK
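Fluorescent replication assay read twice, at 0 min and 10 min after adding 50 nM (final) substrate. Enzyme (10 nM) and compounds were first incubated 15 min at room temperature; enzyme-free buffer wells were negative controls.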
WRN inhibitor – blocks human WRN helicase; WRN helicase unwinding, fluorescent forked duplex, kinetic; Potency, µM (titrated, usually from 114 µM), without a hit: at the top dose activity change, negative = inhibition, most hits filed as inhibitors; 360,000 tested, 0.46% active; Q14191; further: on the % scale 0 is the no-effect control and ±100 the full control effect; nearly all actives have a fitted effect of over 55% in size
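WRN at 20 nM final was preincubated with compound for 15 min at room temperature; reaction started with 100 nM forked duplex oligonucleotide carrying fluorophore and quencher plus 2 mM ATP (final). Unwinding followed kinetically by red fluorescence (ex 525/em 598 nm).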
POLK inh – inhibitors of human DNA polymerase kappa. Q9UBT6. AID 588579. 400,000 tested, 0.53% active. purified Pol kappa, fluorescent DNA synthesis assay, 10 min. Potency, µM (series often up to 107 µM), for inactives: at the highest dose activity, negative = inhibition, actives largely listed as inhibitors; further: on the % scale 0 is the no-effect control and ±100 the full control effect
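Readout: fluorescence, taken kinetically at 0 and 10 min. Conditions: 10 nM Pol kappa, 15 min RT compound preincubation, 50 nM substrate final. Controls: enzyme-free buffer wells.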
Pol eta inh – DNA polymerase eta (human) inhibition; Q9Y253; recombinant Pol eta, fluorescent DNA replication assay; Potency, µM (series often up to 114 µM), for inactives: at the top dose activity change, negative = inhibition, hits mostly inhibitors; 390,000 tested, 1.2% active; further: on the % scale 0 is the no-effect control and ±100 the full control effect
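Pol eta at 10 nM preincubated with compounds 15 min at room temperature; reaction started with fluorescent substrate (50 nM final) and read kinetically at 0 and 10 min.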
* = called active by the depositor; [ ] = dose if it differs, or a comment. The call rests on the fitted dose curve; in most records, active means well fitted curve in the direction sought with a large enough effect; inconclusive means small, poorly fitted or top-dose-only effect, or another doubt; inactive means no such curve, though single readings can be large; an effect the other way counts as inactive or inconclusive. Potency means the concentration at half of the fitted maximal effect.

How did CCC(Oc1ccc(F)cc1)C(=O)Nc1c(C(=O)c2ccc(C)cc2)oc2ccccc12 (configuration not stated) do in these assays?
FEN1 inhibitor: 4%; POLB inh: 37%; POLI inh: 18%; POLK inh: 5%; Pol eta inh: -17%

Results for O=[N+]([O-])c1ccc(N=Nc2c(Cl)cc(O)cc2Cl)cc1 ?
FEN1 inhibitor: 2%; POLB inh: -4%; POLI inh: -13%; WRN inhibitor: -14%; POLK inh: -10%; Pol eta inh: -20%

Results for NC(=O)c1ccccc1NC(=O)/C=C/c1ccc(Cl)cc1 ?
FEN1 inhibitor: 0%; POLB inh: -1%; POLI inh: 7%[58.9 µM]; WRN inhibitor: -6%; POLK inh: -9%; Pol eta inh: -3%

How did Nc1c(O)cccc1C(=O)O do in these assays?
FEN1 inhibitor: -22%; POLI inh: 40µM*; WRN inhibitor: -5%[11.6 µM]; POLK inh: inconclusive; Pol eta inh: -2%

Results for COc1cccc(Nc2ncc3nc(-c4ccccc4)c(=O)n(Cc4cccs4)c3n2)c1 ?
POLK inh: -2%[60.1 µM]

Results for O=S(=O)(c1ccccc1)c1nnn2c1nc(NC1CCCCCC1)c1sccc12 ?
FEN1 inhibitor: -2%; POLB inh: -14%; POLI inh: 29%; POLK inh: -3%; Pol eta inh: -7%

What do the screens show for `Cc1ccccc1CNC(=O)Cn1ncn2nc(-c3cccs3)cc2c1=O`?
FEN1 inhibitor: 89µM*; POLB inh: 11%; POLI inh: inconclusive; POLK inh: 1%; Pol eta inh: -12%

What do the screens show for `CCOC(=O)COc1ccccc1/C=C\[N+](=O)[O-]`?
FEN1 inhibitor: 6%; POLB inh: -1%; POLI inh: -22%; WRN inhibitor: 32µM*; POLK inh: -8%; Pol eta inh: -13%

Results for O=C(COc1ccccc1C(=O)Nc1ccccc1)NCCCCc1ccccc1 ?
FEN1 inhibitor: -10%; POLI inh: -27%; POLK inh: -2%

Results for COc1cc(/C=C2/CCCC(C(=O)C(F)(F)F)=C2O)ccc1O ?
FEN1 inhibitor: -1%; POLB inh: 0%; POLI inh: 63%; WRN inhibitor: inconclusive; POLK inh: -14%; Pol eta inh: -18%

Results for CCN(CC)c1ccc2c(-c3ccc(S(=O)(=O)O)cc3S(=O)(=O)[O-])c3ccc(=[N+](CC)CC)cc-3oc2c1 ?
FEN1 inhibitor: inconclusive; POLB inh: 5µM*; POLK inh: inconclusive

How did O=C(NCc1cccs1)c1cc(-c2ccncc2)nc2ccc(Br)cc12 do in these assays?
POLB inh: 40µM*

How did O=C(NCCc1c[nH]c2ccccc12)OCCSS(=O)(=O)O do in these assays?
FEN1 inhibitor: -1%; POLB inh: 5%; POLI inh: 25µM*; WRN inhibitor: -9%; POLK inh: -19%; Pol eta inh: -7%

What do the screens show for `CCCCN(CC)C(=O)c1cc2c(=O)n3ccccc3nc2n1C`?
FEN1 inhibitor: 0%; POLB inh: 45µM*; POLI inh: -25%; POLK inh: -28%; Pol eta inh: -12%

Results for O=C(COC(=O)c1ccc2ncsc2c1)NC(=O)C1CCCCC1 ?
FEN1 inhibitor: 14%; POLI inh: 71µM*; POLK inh: -26%

How did COc1cc(/C=C2\C(=N)N3N=C(C)SC3=NC2=O)cc(Cl)c1OCCOc1ccc(NC(C)=O)cc1 do in these assays?
FEN1 inhibitor: -16%; POLB inh: 3%; POLI inh: inconclusive; WRN inhibitor: -13%[11.6 µM]; POLK inh: -2%[60.1 µM]; Pol eta inh: 89µM*

How did O=C(COc1ccccc1Cl)N(Cc1ccco1)Cc1ccco1 do in these assays?
FEN1 inhibitor: 8%; POLB inh: 0%; POLI inh: 11%; POLK inh: -7%; Pol eta inh: -19%

How did CC(=O)c1ccccc1NC(=O)CSc1nnc2ccccn12 do in these assays?
POLB inh: 4%

How did COC1=C/C(=C/c2c(N)n3nc(-c4ccc(C)cc4)sc3nc2=O)C=CC1=O do in these assays?
FEN1 inhibitor: inconclusive; POLB inh: 56µM*; POLI inh: 14µM*; WRN inhibitor: -10%[11.6 µM]; POLK inh: -10%; Pol eta inh: 22µM*

How did O=C(N/N=C/c1ccc(Cl)cc1Cl)c1ccc2nc[nH]c2c1 do in these assays?
FEN1 inhibitor: 14%; POLB inh: 16µM*; POLI inh: -29%; WRN inhibitor: -7%; POLK inh: -11%; Pol eta inh: -13%

How did Cc1ncc(CO)c(/C=N/NC(=O)c2cc(O)c(O)c(O)c2)c1O do in these assays?
POLB inh: 0.32µM*

How did CCOc1ccc(C2=Nn3c(nnc3-c3ccccc3OC)SC2)cc1 do in these assays?
FEN1 inhibitor: -13%; POLB inh: 0%; POLI inh: 20%; WRN inhibitor: -12%; POLK inh: -5%; Pol eta inh: 2%

How did COc1ccc(C(=O)Nc2cccnc2Cl)cc1OC do in these assays?
FEN1 inhibitor: -5%; POLB inh: inconclusive; POLI inh: 6%; WRN inhibitor: -4%; POLK inh: -10%; Pol eta inh: -12%

How did CCCOc1ccc(C(=O)Nc2ccc3oc(-c4ccc5ccccc5c4)nc3c2)cc1 do in these assays?
FEN1 inhibitor: 3%; POLB inh: 9%; POLI inh: 9%; POLK inh: 11%; Pol eta inh: -9%

What do the screens show for `CC(=O)N1CCC2(CCCN(C(=O)Nc3cccc(C#N)c3)C2)CC1`?
POLK inh: -14%[60.1 µM]

How did COc1cccc(NC(=O)CSc2nnc(-c3ccco3)c(-c3ccco3)n2)c1 do in these assays?
FEN1 inhibitor: inconclusive; POLB inh: inconclusive; POLI inh: inconclusive; WRN inhibitor: 45µM*; POLK inh: 50µM*; Pol eta inh: 20µM*

What do the screens show for `O=C(NCc1ccccn1)c1ccc(Cn2c(=S)[nH]c3ccccc3c2=O)cc1`?
FEN1 inhibitor: 8%; POLB inh: inconclusive; POLI inh: 50µM*; WRN inhibitor: -7%; POLK inh: -11%; Pol eta inh: -17%

Screening data from PubChem BioAssay.
